Source: PubChem
HepG2 viability: HepG2 cytotoxicity, counter-screen for TGF-b inhibitors. 0.76% of 410,000 active. AID 588856. Potency, µM (doses to about 46.1 µM), most hits filed as cytotoxic. HepG2 CAGA-GFP viability, ATP luminescence, 18 h
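CellTiter-Glo luminescence gave cytotoxicity after 18 hours at 37 degrees C. The cells were HepG2 CAGA-GFP in 1% FBS DMEM, stimulated with 500 pg/mL TGF-beta after compound addition. %Activity was normalised to no-cell wells (complete cell-killing) and DMSO (no toxicity), and curves were fitted and classified.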
HT1080NT lethal: kills 2HG-producing HT-1080-NT fibrosarcoma cells. HT-1080-NT fibrosarcoma viability, CellTiter-Glo ATP luminescence, 48 h. Potency, µM (highest dose often 46.1 µM), actives largely listed as cytotoxic. 1.6% of 360,000 active;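 note: NT is the 2HG producing partner of a matched IDH1 knockdown line; nearly all actives have a fitted effect of over 55% in size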
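Viability by CellTiter-Glo luminescence after 48 h compound exposure at 37C of HT-1080-NT cells (750/well, RPMI, 5% FBS). % activity scaled between DMSO wells and medium-only wells, then curve-fitted and categorized by curve class.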
TGFb inhibitor: inhibitors of TGF-b signaling | HepG2 CAGA-GFP TGF-b/SMAD3 reporter, GFP fluorescence, 18 h; TGF-beta stimulated, 500 pg/mL final | Potency, µM (top dose mostly 46.1 µM), usual class: inhibitors | 1.2% of 410,000 active; note: nearly all actives have a fitted effect of over 65% in size
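HEPG2 CAGA-GFP, 1000 cells/well; 2 h settle, 37 C; cpd via pin tool; TGF-b 500 pg/mL final; 18 h, 37 C; GFP imaging ex488/em500-530; %Activity normalised to -TGF-b and +DMSO controls; CRC fit, curve class.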
HT1080 IDH1KD tx: kills HT-1080 cells with IDH1 knockdown; Potency, µM (highest dose often 46.1 µM), hits mostly cytotoxic; HT-1080 IDH1 knockdown viability, ATP luminescence, 48 h; 2% of 360,000 active
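Luminescent ATP read-out (CellTiter-Glo, 10 min at room temperature) after 48 h compound exposure at 37 °C gave viability of IDH1-knockdown HT-1080 cells. Activity was normalised to DMSO and cell-free wells, then fitted as concentration-response curves.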
Giardia kill: Giardia lamblia killing. Giardia lamblia trophozoite viability. 0.15% of 340,000 active. activity change, % at 7.66 µM, hits read low; in the data active = activity change below about -80%; inconclusive = between about -30% and that limit;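 note: parasites exposed to compound for two days anaerobically before the ATP read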
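Anaerobic 48 hrs incubation at 37 deg C of 100 trophozoites/well with test compounds; ATPLite 1-Step luminescence, 15-30 min RT, reports cellular ATP as viability.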
IL-1B inflam inh: inflammasome signaling inhibition, IL-1 beta readout. AID 743279. THP-1 LPS/ATP IL-1B secretion, AlphaLISA, 16 h; hits give low values. 4.7% of 360,000 active. activity change, % at 57.5 µM; in the data active = activity change below about -50%; inconclusive = mostly about -30% to -49%
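THP-1 cells pretreated 1 hr with compounds (up to 57.5 uM final), then stimulated with LPS (250 ng/mL final) plus ATP (1.25 mM final); secreted IL-1B measured by AlphaLISA after 16 hr, decreased signal indicating inhibition.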
Large screens that a line does not name were inactive. Hits are enriched below; roughly 6.5% of the tested compounds scored in any of these assays. Unless noted, calls come from the whole dose curve; as a rule, active = well fitted curve in the direction sought with a large enough effect; inconclusive = small, poorly fitted or top-dose-only effect, or another doubt; inactive = no such curve, though single readings can be large; an effect the other way counts as inactive or inconclusive.

CCN(CC)c1cc(CS(=O)c2ccccc2)nc(-c2ccccc2)n1 (stereo unspecified)	IL-1B inflam inh -50
O=C(NCCC1=CCCCC1)c1coc(=O)c(Br)c1	HT1080NT lethal 7.3µM, TGFb inhibitor inconclusive, HT1080 IDH1KD tx 18µM
Nc1nc(-c2cccs2)c(-c2cccs2)s1	none
CCC(=O)N/C(N)=N/c1nc(C)c2cc(C)c(C)cc2n1	none (no result: IL-1B inflam inh)
CCOc1ccccc1CNS(=O)(=O)c1ccc2c(c1)C(C)(C)C(=O)N2C	none
O=C(NCCCN1CCN(c2ccc(F)cc2)CC1)C1CCCN(c2ncnc3c2nc2n3CCCCC2)C1 (stereo unspecified)	IL-1B inflam inh inconclusive
COc1ccc(C(=O)Nc2nc(C)c3cc4c(cc3n2)OCO4)cc1	HT1080NT lethal inconclusive, HT1080 IDH1KD tx inconclusive
CCn1cc(CNc2nc3nonc3nc2N2CCCCC2)cn1	none
COc1cc(/C=C2/C(=O)ON=C2c2ccccc2)ccc1O	TGFb inhibitor inconclusive, IL-1B inflam inh -105
COc1ccc2c(c1)[nH]c1c(=O)n(CCC3=CCCCC3)cnc12	none
Cc1ccc(/C=N/NC(=O)c2ccc(N(C)S(=O)(=O)c3ccccc3)cc2)cc1	HT1080 IDH1KD tx inconclusive, IL-1B inflam inh -53
COC(=O)c1c(C)n(-c2ccccc2)c2ccc(O)cc12	HT1080NT lethal 11µM, HT1080 IDH1KD tx inconclusive
Cc1ccc(NC(=O)CSC2=NCCN2)cc1	IL-1B inflam inh -61
Cc1ccc(NC(=O)c2ccc(Cl)c(S(=O)(=O)NCC3CCCO3)c2)c(O)c1 (stereo unspecified)	none
Cc1ccc(CSCCNC(=O)CN(c2cccc([N+](=O)[O-])c2)S(C)(=O)=O)cc1	none
CC(=O)c1ccc(NC(=O)C(C)N2CCN(C/C=C/c3ccccc3)CC2)cc1 (stereo unspecified)	none
Cc1nc(-c2ccc(C(=O)Nc3ccc(F)cc3)cc2)cs1	none
CCC(=O)N1CCc2cc(S(=O)(=O)CCC(=O)Nc3ccc(OC(F)(F)F)cc3)ccc21	TGFb inhibitor 11µM (no result: HT1080NT lethal, HT1080 IDH1KD tx, Giardia kill, IL-1B inflam inh)
CCN1C(=O)[C@@H]2[C@@H](c3ccc(-c4ccc(F)cc4)c(OC)c3)N3CCC[C@@]3(C(=O)OC)[C@@H]2C1=O	none
CC(NC(=O)Cn1ccsc1=N)C12CC3CC(CC(C3)C1)C2 (stereo unspecified)	HT1080NT lethal inconclusive, IL-1B inflam inh -59.5
COc1c(Cl)cc(Cl)cc1C(=O)Nc1ccc(CN2CCOCC2)cc1	IL-1B inflam inh -58
c1ccc(-c2cc3c(N4CCOCC4)ncnc3s2)cc1	HT1080NT lethal inconclusive, HT1080 IDH1KD tx inconclusive, IL-1B inflam inh -62
COc1ccc2nc(N/C(N)=N/C(=S)Nc3cccc(C)c3)nc(C)c2c1	IL-1B inflam inh -56
Nc1n[nH]c(N)c1N=Nc1ccccc1	IL-1B inflam inh -66
COC(=O)CSc1nnc(COc2ccc([N+](=O)[O-])cc2)n1C	none
CCOC(=O)C1(CCOc2ccccc2)CCN(Cc2cc(OC)c(O)c(OC)c2)CC1	none
CSc1nc(N(C)NC(=O)c2ccc(Cl)cc2)c2ccccc2n1	HT1080NT lethal 0.73µM, TGFb inhibitor inconclusive, HT1080 IDH1KD tx inconclusive
N#Cc1c2ccc(O)cc2n2ccccc12	TGFb inhibitor inconclusive, IL-1B inflam inh -52
Oc1ccc2ccccc2c1CN1CCCC1	none
O=C(Nc1ccccc1)C1=C[C@@H](c2csc3ccccc23)C[C@@H](OCc2ccc(CO)cc2)O1	none
CC(=O)N1N=C(c2ccc(NS(=O)(=O)c3ccccc3)cc2)CC1c1ccco1 (stereo unspecified)	HT1080NT lethal 4.6µM, TGFb inhibitor inconclusive, HT1080 IDH1KD tx 5.2µM
O=C(Nc1cccc(F)c1)c1cc(S(=O)(=O)NCCC2=CCCCC2)ccc1F	HepG2 viability 14µM, HT1080NT lethal inconclusive, TGFb inhibitor inconclusive, HT1080 IDH1KD tx inconclusive, IL-1B inflam inh -61
CC1(C)CC(NC(=O)c2sc3cc(Cl)ccc3c2Cl)CC(C)(C)N1	HT1080NT lethal 14.6µM, HT1080 IDH1KD tx 11.6µM, IL-1B inflam inh -73.1
CCN1CCN(c2sc(S(=O)(=O)CC)nc2S(=O)(=O)c2ccc(Cl)cc2)CC1	IL-1B inflam inh -65.7 (no result: Giardia kill)
COCCn1c(=O)[nH]c2cc(C(=O)NCCCN3CCN(c4ccc(F)cc4)CC3)ccc2c1=O	none
Cc1ccc2ncccc2c1NS(=O)(=O)c1ccccc1	none
CCC1Sc2ccc(S(=O)(=O)CCC(=O)Nc3ccc(NC(C)=O)cc3)cc2NC1=O (stereo unspecified)	none
CCOC(=O)N1CCN(C(=O)c2cnn3c(C(F)(F)F)cc(-c4cccs4)nc23)CC1	none
Cc1ccccc1NC(=O)c1nnn(-c2ccc3c(c2)OCCO3)c1N	IL-1B inflam inh -65
O=C(CN(C(=O)CCC(=O)Nc1ccccn1)c1ccccc1F)NCc1ccc2c(c1)OCO2	none
O=C(COC(=O)c1ccc2c(c1[N+](=O)[O-])C(=O)c1ccccc1C2=O)NC1CC1	HT1080NT lethal inconclusive, TGFb inhibitor 18µM, HT1080 IDH1KD tx inconclusive, IL-1B inflam inh -77
O=C(N/N=C/c1ccccn1)c1ccc(Br)cc1	TGFb inhibitor inconclusive, HT1080 IDH1KD tx inconclusive, IL-1B inflam inh -105.3
N#CCCN(C(=O)COC(=O)CSc1ccc(Cl)cc1)c1ccccc1	none
C=CCn1nc(C(=O)Nc2ccc(OC)cc2)cc1-c1sc(NC(=O)c2ccccc2)nc1C	none (no result: HepG2 viability, TGFb inhibitor, Giardia kill)
Cc1cc(C)cc(OCC(=O)N/N=C/c2ccc([N+](=O)[O-])o2)c1	TGFb inhibitor inconclusive, Giardia kill -88, IL-1B inflam inh -64
Cc1ccc(N2C(=O)N(CC(=O)NCc3ccc(Cl)cc3)C(=O)C2C)cc1 (stereo unspecified)	none
CCCN(CC(=O)Nc1cc(C)on1)CC(=O)Nc1ccc(F)c(F)c1F	none
O=C(N/N=C/c1cccc(Br)c1)c1ccc(Cn2cc(Br)cn2)o1	HT1080NT lethal inconclusive, TGFb inhibitor inconclusive, IL-1B inflam inh -73.1
Cc1ccc2[nH]c(C)c(/C=N/Nc3nc4ccccc4s3)c2c1	HT1080NT lethal inconclusive, TGFb inhibitor 11µM, HT1080 IDH1KD tx inconclusive
